Inconclusive results are not listed. Calls of active or inactive are those of the source. Unless noted, calls follow the shape of the dose curve; as a rule, active = well fitted curve in the direction sought with a large enough effect in the repeat runs; inconclusive = weak or mixed curves; inactive = no such curve, though single readings can be large; an effect the other way counts as inactive or inconclusive.
Legend:
[1] = qHTS assay to identify small molecule antagonists of the thyroid receptor (TR) signaling pathway - cell viability counter screen (AID 743064); also: nearly all actives have a fitted effect of over 50% in size
Summary of the method: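 GH3.TRE-Luc rat pituitary cells dosed after 4 hr plating, co-stimulated with T3 at 1 nM final, incubated 23.5 h at 37 C. Viability measured in the same wells by CellTiter-Fluor fluorescence after 30 min further at 37 C.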

[2] = qHTS assay to identify small molecule antagonists of the thyroid receptor (TR) signaling pathway (AID 743065); also: series mostly up to about 70 µM; nearly all actives have a fitted effect of over 55% in size
Summary of the method: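 Antagonism measured as loss of luciferase signal in GH3 cells stably carrying a TRE-luciferase reporter, co-treated with compound and T3 (1 nM final) for 23.5 h at 37 C. Viability was read in the same well by CellTiter-Fluor.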

[3] = test system: thyroid hormone receptor (rat, GH3 cells); assay: qHTS assay to identify small molecule agonists of the thyroid receptor (TR) signaling pathway (AID 743066; calls by dose curve)
[4] = biological target: Estrogen receptor (Homo sapiens) (UniProt P03372); assay: qHTS assay to identify small molecule antagonists of the estrogen receptor alpha (ER-alpha) signaling pathway (AID 743069; active = well fitted curve in the direction sought with a large enough effect in the signal ratio in the repeat runs, not every such curve was filed as active; the % refers to the signal ratio)
Summary of the method: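 ER-alpha-UAS-bla GripTite HEK293 line; 2% charcoal-stripped FBS overnight; plated, 4 hr 37C/5% CO2; cpd in DMSO + 17beta-estradiol, 18 hr 37C; LiveBLAzer B/G FRET substrate 2 hr RT; fluorescence intensity.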

[5] = qHTS assay to identify small molecule antagonists of the estrogen receptor alpha (ER-alpha) signaling pathway - cell viability counter screen (AID 743074; calls by dose curve;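 also: HEK293 cells carrying ER-alpha-UAS-bla reporter stimulated with 17beta-estradiol; nearly all actives have a fitted effect of over 45% in size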)
[6] = biological target: Estrogen receptor (Homo sapiens) (UniProt P03372); assay: qHTS assay to identify small molecule agonists of the estrogen receptor alpha (ER-alpha) signaling pathway (AID 743075; calls by dose curve;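 also: HEK293 GripTite cells with ER-alpha and UAS-driven beta-lactamase reporter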)
[7] = qHTS assay to identify small molecule antagonists of the estrogen receptor alpha (ER-alpha) signaling pathway using the BG1 cell line (AID 743080; calls by dose curve;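 also: BG1 cells stimulated with 17beta-estradiol alongside compound; series mostly up to about 70 µM; nearly all actives have a fitted effect of over 25% in size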)
Summary of the method: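 Quantitative HTS on the Tox21 10K library: BG1 cells with endogenous ER-alpha and ERE-luciferase reporter, 17beta-estradiol stimulation, 21.5 h compound exposure, luminescence endpoint with parallel fluorescence cytotoxicity counter-read.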

[8] = qHTS assay to identify small molecule antagonists of the estrogen receptor alpha (ER-alpha) signaling pathway using the BG1 cell line - cell viability counter screen (AID 743081);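 also: compound given together with 17beta-estradiol as the ER stimulus; series mostly up to about 70 µM; nearly all actives have a fitted effect of over 45% in size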
Aromatase (Homo sapiens) = Aromatase (Homo sapiens) (UniProt P11511); assay: qHTS assay to identify aromatase inhibitors (AID 743083); also: series mostly up to about 70 µM; nearly all actives have a fitted effect of over 55% in size
[9] = qHTS assay to identify aromatase inhibitors - cell viability counter screen (AID 743084);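 also: cells stimulated with testosterone during compound exposure; nearly all actives have a fitted effect of over 55% in size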
[10] = biological target: Aryl hydrocarbon receptor (Homo sapiens) (UniProt P35869); assay: qHTS assay to identify small molecule that activate the aryl hydrocarbon receptor (AhR) signaling pathway (AID 743085);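 also: HG2L7.5c1 human HepG2 liver cells with stably integrated DRE-driven firefly reporter; series mostly up to about 70 µM; nearly all actives have a fitted effect of over 15% in size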
Summary of the method: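 HepG2 cells stably carrying a 20-DRE firefly luciferase reporter (HG2L7.5c1) treated with compound for 24 hr at 37C. Luciferase read by ONE-Glo luminescence, with CellTiter-Fluor viability read first.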

[11] = qHTS assay to identify small molecule that activate the aryl hydrocarbon receptor (AhR) signaling pathway - cell viability counter screen (AID 743086);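 also: HepG2 liver cells carrying the AhR DRE luciferase reporter; series mostly up to about 70 µM; nearly all actives have a fitted effect of over 45% in size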
Summary of the method: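 Cytotoxicity counter screen: CellTiter-Fluor signal (30 min, 37 C) in 4000 HepG2 cells/well carrying the DRE-luciferase reporter, following 24 h compound exposure at 37 C.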

[12] = biological target: Peroxisome proliferator-activated receptor gamma (Homo sapiens) (UniProt P37231); assay: qHTS assay to identify small molecule agonists of the peroxisome proliferator-activated receptor gamma (PPARg) signaling pathway (AID 743094; active = well fitted activation curve with a large enough effect in the signal ratio in the repeat runs, not every such curve was filed as active; the % refers to the signal ratio)
Summary of the method: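 Quantitative HTS agonist mode: stable HEK293H line with UAS-beta-lactamase reporter under PPARg control, 17 h compound exposure at 37C, fluorescence after 1 h FRET substrate loading at room temperature.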

[13] = biological target: Peroxisome proliferator-activated receptor gamma (Homo sapiens) (UniProt P37231); assay: qHTS assay to identify small molecule antagonists of the peroxisome proliferator-activated receptor gamma (PPARg) signaling pathway (AID 743191; calls by dose curve; also: series mostly up to about 63 µM; nearly all actives have a fitted effect of over 30% in size)
Summary of the method: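 Beta-lactamase reporter under UAS control in HEK293H PPARg-bla cells; compound treatment 17 h at 37C. Read-out: fluorescence intensity after 1 h room-temperature incubation with LiveBLAzer B/G FRET substrate.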

[14] = qHTS assay to identify small molecule antagonists of the peroxisome proliferator-activated receptor gamma (PPARg) signaling pathway - cell viability counter screen (AID 743194); also: nearly all actives have a fitted effect of over 55% in size
Summary of the method: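 Viability was measured as CellTiter-Glo luminescence in GeneBLAzer PPARg UAS-bla HEK293H cells. These cells had been exposed 17 h at 37 C to compounds together with rosiglitazone at 50 nM final, with the beta-lactamase readout taken in the same wells.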

[15] = qHTS assay for small molecule agonists of the antioxidant response element (ARE) signaling pathway (AID 743202; active = well fitted activation curve with a large enough effect in the signal ratio in the repeat runs, not every such curve was filed as active; the % refers to the signal ratio)
Summary of the method: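 Quantitative high-throughput format in HepG2 cells bearing an integrated ARE-beta-lactamase reporter. Compound exposure lasted 16 h at 37 C, and fluorescence was read 2 h after adding LiveBLAzer B/G substrate at room temperature.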

[16] = qHTS assay for small molecule agonists of the antioxidant response element (ARE) signaling pathway - cell viability counter screen (AID 743203; calls by dose curve; also: nearly all actives have a fitted effect of over 55% in size)
Summary of the method: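 Seeded at 2,000 cells/well, ARE-bla HepG2 cells were incubated 5 hrs before compound addition. After 16 hrs of treatment at 37C with 5% CO2, CellTiter-Glo reagent was added and luminescence read 30 min later.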

[17] = qHTS assay for small molecule activators of the heat shock response signaling pathway - cell viability counter screen (AID 743209); also: nearly all actives have a fitted effect of over 50% in size
Summary of the method: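 First, HSE-bla HeLa cells were seeded at 1500 cells/well and kept overnight at 37 C. Next, compounds were pinned in and incubated 5 h. After the FRET substrate step, CellTiter-Glo was added and luminescence read 30 min later.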

[18] = qHTS assay for small molecule activators of the heat shock response signaling pathway (AID 743210; active = well fitted activation curve with a large enough effect in the signal ratio in the repeat runs, with a control signal flat, not every such curve was filed as active; the % refers to the signal ratio;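 also: HeLa cells with beta-lactamase reporter driven by heat shock elements; series mostly up to about 63 µM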)
Summary of the method: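 HeLa HSE-bla cells, overnight plating; cpd in DMSO 5 h, 37 C; LiveBLAzer B/G FRET substrate 2.5 h RT; fluorescence intensity read.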

[19] = biological target: Estrogen receptor (Homo sapiens) (UniProt P03372); assay: qHTS assay to identify small molecule agonists of the estrogen receptor alpha (ER-alpha) signaling pathway using the BG1 cell line (AID 743079); also: nearly all actives have a fitted effect of over 20% in size

Measured: Potency

Chain of Peroxisome proliferator-activated receptor gamma (Homo sapiens) (P37231 whole entry, looked up): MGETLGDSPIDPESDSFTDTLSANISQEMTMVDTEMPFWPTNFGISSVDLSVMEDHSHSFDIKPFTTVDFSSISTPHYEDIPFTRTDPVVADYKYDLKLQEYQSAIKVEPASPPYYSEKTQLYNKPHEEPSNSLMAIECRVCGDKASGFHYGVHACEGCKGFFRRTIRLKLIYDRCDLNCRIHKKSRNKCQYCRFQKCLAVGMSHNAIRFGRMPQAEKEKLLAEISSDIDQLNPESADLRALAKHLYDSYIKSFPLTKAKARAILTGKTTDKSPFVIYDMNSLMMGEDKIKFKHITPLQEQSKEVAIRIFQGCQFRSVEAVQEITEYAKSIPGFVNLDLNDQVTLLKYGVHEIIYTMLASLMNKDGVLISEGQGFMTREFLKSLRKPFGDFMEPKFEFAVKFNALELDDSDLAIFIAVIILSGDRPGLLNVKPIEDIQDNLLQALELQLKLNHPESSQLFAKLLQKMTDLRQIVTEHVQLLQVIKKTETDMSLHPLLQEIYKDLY
Chain of Aromatase (Homo sapiens) (P11511 whole entry, looked up): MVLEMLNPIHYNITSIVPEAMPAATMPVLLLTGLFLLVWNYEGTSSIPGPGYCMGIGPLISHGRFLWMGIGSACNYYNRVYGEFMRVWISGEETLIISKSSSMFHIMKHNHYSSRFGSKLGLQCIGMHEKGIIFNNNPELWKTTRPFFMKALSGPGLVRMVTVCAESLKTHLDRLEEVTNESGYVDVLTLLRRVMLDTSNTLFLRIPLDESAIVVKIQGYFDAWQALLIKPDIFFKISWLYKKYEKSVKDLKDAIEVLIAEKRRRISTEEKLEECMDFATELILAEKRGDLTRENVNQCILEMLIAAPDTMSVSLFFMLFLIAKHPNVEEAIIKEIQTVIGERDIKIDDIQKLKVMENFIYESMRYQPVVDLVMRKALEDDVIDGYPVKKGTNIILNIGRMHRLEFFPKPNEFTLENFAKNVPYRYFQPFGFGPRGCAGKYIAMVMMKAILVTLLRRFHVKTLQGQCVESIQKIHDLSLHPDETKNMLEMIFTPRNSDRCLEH
Chain of Estrogen receptor (Homo sapiens) (P03372 whole entry, looked up): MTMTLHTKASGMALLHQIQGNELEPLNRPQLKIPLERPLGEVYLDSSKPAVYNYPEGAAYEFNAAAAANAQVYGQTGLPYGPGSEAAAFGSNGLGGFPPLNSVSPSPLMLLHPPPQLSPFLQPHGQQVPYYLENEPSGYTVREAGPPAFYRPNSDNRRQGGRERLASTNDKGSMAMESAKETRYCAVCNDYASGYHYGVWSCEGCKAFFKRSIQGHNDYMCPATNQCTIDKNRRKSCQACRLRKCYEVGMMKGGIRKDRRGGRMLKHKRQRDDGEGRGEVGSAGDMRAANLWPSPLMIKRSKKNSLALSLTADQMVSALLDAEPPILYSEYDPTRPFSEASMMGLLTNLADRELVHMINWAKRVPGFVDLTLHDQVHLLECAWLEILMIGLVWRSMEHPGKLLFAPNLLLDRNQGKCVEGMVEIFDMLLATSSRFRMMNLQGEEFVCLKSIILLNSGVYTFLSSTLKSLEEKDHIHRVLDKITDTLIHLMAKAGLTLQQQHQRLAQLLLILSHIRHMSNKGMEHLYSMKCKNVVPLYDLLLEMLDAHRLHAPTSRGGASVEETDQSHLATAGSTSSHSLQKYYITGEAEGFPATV
Chain of Aryl hydrocarbon receptor (Homo sapiens) (P35869 whole entry, looked up): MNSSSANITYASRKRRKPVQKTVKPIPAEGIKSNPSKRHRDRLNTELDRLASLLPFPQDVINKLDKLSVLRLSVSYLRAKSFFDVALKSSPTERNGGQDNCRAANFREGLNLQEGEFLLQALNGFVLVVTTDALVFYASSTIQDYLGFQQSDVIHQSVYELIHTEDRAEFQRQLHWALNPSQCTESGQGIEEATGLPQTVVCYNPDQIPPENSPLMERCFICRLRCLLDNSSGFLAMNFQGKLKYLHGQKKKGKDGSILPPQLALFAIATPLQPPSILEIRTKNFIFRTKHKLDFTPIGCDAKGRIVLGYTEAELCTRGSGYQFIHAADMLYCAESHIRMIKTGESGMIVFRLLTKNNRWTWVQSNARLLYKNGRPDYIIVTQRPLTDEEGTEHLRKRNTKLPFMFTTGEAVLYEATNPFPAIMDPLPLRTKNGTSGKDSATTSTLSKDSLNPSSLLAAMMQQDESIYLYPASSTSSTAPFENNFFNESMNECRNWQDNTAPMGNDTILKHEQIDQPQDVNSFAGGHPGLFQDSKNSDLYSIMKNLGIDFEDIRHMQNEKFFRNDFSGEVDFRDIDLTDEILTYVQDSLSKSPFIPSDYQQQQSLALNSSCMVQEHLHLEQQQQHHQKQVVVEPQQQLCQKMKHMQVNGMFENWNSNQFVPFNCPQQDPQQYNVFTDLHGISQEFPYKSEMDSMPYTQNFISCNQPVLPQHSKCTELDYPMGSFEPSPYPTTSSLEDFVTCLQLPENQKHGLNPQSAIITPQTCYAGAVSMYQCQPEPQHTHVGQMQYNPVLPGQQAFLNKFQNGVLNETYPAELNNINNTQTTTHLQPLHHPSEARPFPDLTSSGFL

O=C(O)[C@H](O)c1ccccc1
not listed: [19]
inactive: all other assays above

C[Si]1(C)O[Si](C)(C)O[Si](C)(C)O[Si](C)(C)O[Si](C)(C)O1
not listed: [10] | [13]
inactive: all other assays above

CC(C)C1OCCN1CCOC(=O)NCCCCCCNC(=O)OCCN1CCOC1C(C)C (stereo unspecified)
not listed: [10] | [14] | [17]
inactive: all other assays above

CCC(=O)c1c(O)cc(O)cc1O
not listed: [10] | [15]
inactive: all other assays above

CCOCCOCC
not listed: [10] | [13]
inactive: all other assays above

CCCSSCCC
not listed: [10] | [15] | [17]
inactive: all other assays above

CCCc1ccc(O)cc1
not listed: [10] | [19]
inactive: all other assays above

CC12CCC(C1)C(C)(C)C2O (stereo unspecified)
not listed: [10] | [14] | [15]
inactive: all other assays above

Fc1ccccc1
not listed: [10] | [12] | [13] | [15]
inactive: all other assays above

CSc1cnccn1
not listed: [10] | [15] | [17]
inactive: all other assays above

COC(=O)CCCCC(=O)O
not listed: [10] | [15]
inactive: all other assays above

CC(C)COC(=O)c1ccccc1
not listed: Aromatase (Homo sapiens) | [10] | [13] | [15] | [16] | [18] | [19]
inactive: all other assays above

CC1=C(C(=O)O)N2C(=O)[C@@H](NC(=O)[C@H](N)C3=CCC=CC3)[C@H]2SC1
not listed: [5] | [8] | [10] | [18]
inactive: all other assays above

OC1OCCOC1O (stereo unspecified)
not listed: [10] | [12] | [13]
inactive: all other assays above

CCCCOCCOC(=O)COc1ccc(Cl)cc1Cl
not listed: [12] | [13] | [19]
inactive: all other assays above
